Active and inactive are the calls of the source.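 How the source made its calls: active means max inhibition of at least 60%; inconclusive means max inhibition above 30% but below 60%; inactive means max inhibition of 30% or less.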

The target in the test is Follicle-stimulating hormone receptor (Homo sapiens) (UniProt P23945). The experiment in a line: qHTS for antagonists of the Thyroid Stimulation Hormone Receptor: Hit Validation with Follickle Stimulating Hormone Receptor (FSHR). The conditions noted are these: FSHR-expressing cells, cAMP HTRF, antagonist counterscreen; stronger effect = higher value. The text has this: The thyroid-stimulating hormone receptor (TSHR) is a member of the 7 trans-membrane-spanning receptor (7TMR) family of cell surface receptors. TSHR-mediated hyperthyroidism is important in thyroid pathology. The development of small molecule antagonists of TSHR may lead to therapeutic approaches for TSHR-mediated hyperthyroidism caused by constitutively activating mutations or stimulating auto-antibodies associated with Graves' disease. Graves' disease is the leading cause of hyperthyroidism and is caused by autoantibodies that stimulate TSHR (TsAbs) causing thyroid growth and unregulated overproduction of thyroid hormones and existing treatments have liabilities (agranulocytosis). In addition, TSHRs are known to be expressed in multiple extrathyroidal tissues including bone, brain, kidney, testis, fat and cells of the immune system but the role of the TSHR in these tissues is not clear. Therefore, TSHR antagonists/inverse agonists could be used as probes of extrathyroidal TSHR function. Finally, TSHR inverse agonists, which are a subclass of antagonists that inhibit agonist-independent (or basal or constitutive) TSHR signaling, could be used to inhibit TSH-independent signaling in patients with recurrent or metastatic thyroid cancer who are receiving thyroid hormone to suppress TSH. In collaboration between scientist from the NCGC and the NIDDK, a miniaturized HTRF high-throughput screen was developed. It's a cell based assay, where an anti cAMP antibody contains a fluorescent cryptate tag (excitation 337 nm; emission 620 nm) and the acceptor is cAMP-d2 (excitation 620 nm; emission 665 nm). When antibody and cAMP-d2 interact and are excited by a 337 nm light, a FRET occurs resulting in emission at 665 nm. The assay is competition between cAMP-d2 and cAMP (from the cell lysate). The homogeneous protocol allows for one step dispense after stimulation that is automation friendly. This is a hit validation assay in a counterscreen using FSHR, a closely related hormone receptor NIH Chemical Genomics Center [NCGC] NIH Molecular Libraries Probe Centers Network [MLPCN] Grant: MH090855 Assay Provider: Marvin Gershengorn, NIDDK
Sequence of Follicle-stimulating hormone receptor (Homo sapiens) (P23945 whole entry, looked up): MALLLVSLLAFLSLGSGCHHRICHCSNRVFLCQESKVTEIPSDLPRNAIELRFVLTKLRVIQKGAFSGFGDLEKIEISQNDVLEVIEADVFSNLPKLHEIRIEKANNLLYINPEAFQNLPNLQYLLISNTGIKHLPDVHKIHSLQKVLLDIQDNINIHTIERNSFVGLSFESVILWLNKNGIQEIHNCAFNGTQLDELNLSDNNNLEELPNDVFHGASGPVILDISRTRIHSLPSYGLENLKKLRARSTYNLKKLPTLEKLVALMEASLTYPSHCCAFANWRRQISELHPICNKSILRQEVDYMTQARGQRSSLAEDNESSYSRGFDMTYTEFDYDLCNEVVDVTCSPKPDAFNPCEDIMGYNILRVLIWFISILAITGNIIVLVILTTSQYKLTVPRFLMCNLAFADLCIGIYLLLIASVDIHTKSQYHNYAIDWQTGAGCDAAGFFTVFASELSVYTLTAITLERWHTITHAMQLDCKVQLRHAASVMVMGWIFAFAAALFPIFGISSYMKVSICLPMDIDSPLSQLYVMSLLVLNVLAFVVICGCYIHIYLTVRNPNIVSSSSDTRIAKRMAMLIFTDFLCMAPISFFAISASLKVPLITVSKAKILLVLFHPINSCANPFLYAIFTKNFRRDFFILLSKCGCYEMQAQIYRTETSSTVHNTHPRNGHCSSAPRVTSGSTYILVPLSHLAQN
An anti cAMP antibody contains a fluorescent cryptate tag (excitation 337 nm; emission 620 nm) and the acceptor is cAMP-d2 (excitation 620 nm; emission 665 nm). When antibody and cAMP-d2 interact and are excited by a 337 nm light, a FRET occurs resulting in emission at 665 nm. The assay is competition between cAMP-d2 and cAMP (from the cell lysate). The homogeneous protocol allows for one step dispense after stimulation that is automation friendly.
A general note: Quantitative high-throughput screening tests each substance at several concentrations.

Take `O=C1/C(=C\c2cc([N+](=O)[O-])ccc2O)SC(=S)N1Cc1ccc(Cl)cc1`: the max inhibition is 94.2% (active). `CCC(=O)OCCNc1cc(Sc2nccn2C)c2nonc2c1[N+](=O)[O-]` gave a max inhibition of 20%. For `O=c1cc(C(F)(F)F)[nH]c2c(C(F)(F)F)cccc12`, the max inhibition was 82.4% (active). Consider `COc1ccc(OCC(=O)NC(=S)Nc2ccc(N3CCOCC3)c(Cl)c2)cc1`, for which the max inhibition is 87.6% (active). In the case of `CC(=O)Oc1c(C)cc(Cl)cc1C(=O)Nc1ccc([N+](=O)[O-])cc1Cl` it was 63.6% (active); in that of `COc1ccc(-c2csc(/C(C#N)=C\c3ccc(O)c([N+](=O)[O-])c3)n2)cc1OC`, 87.2% (active); in that of `O=C(COc1cccc2ccccc12)Nc1ccc(Cl)cc1C(=O)O`, 62.5% (active). In the case of `Cc1ccc(-n2[nH]c(C)c(/C=N/Nc3ccc([N+](=O)[O-])cc3[N+](=O)[O-])c2=O)cc1C` it was 81.1% (active).

Values taken from PubChem BioAssay AID602448 (National Center for Advancing Translational Sciences (NCATS), 2012).
